# Compound activity: PubChem BioAssay, National Center for Advancing Translational Sciences (NCATS)
# Compounds with a hit are over-represented: about 14% of the library has one in this group of screens.
# FBPA Giardia inh: Giardia lamblia aldolase inhibition; A8B2U2; Potency, µM (titrated, usually from 59.6 µM), for the others: top-dose activity, negative = inhibition, usual class: inhibitors; purified Giardia FBPA; hit rate 0.71% among 290,000; further: potency means the concentration at half of the fitted maximal effect; on the % scale 0 is the no-effect control and ±100 the full control effect; nearly all actives have a fitted effect of over 55% in size
# Target sequence (A8B2U2 whole entry, looked up): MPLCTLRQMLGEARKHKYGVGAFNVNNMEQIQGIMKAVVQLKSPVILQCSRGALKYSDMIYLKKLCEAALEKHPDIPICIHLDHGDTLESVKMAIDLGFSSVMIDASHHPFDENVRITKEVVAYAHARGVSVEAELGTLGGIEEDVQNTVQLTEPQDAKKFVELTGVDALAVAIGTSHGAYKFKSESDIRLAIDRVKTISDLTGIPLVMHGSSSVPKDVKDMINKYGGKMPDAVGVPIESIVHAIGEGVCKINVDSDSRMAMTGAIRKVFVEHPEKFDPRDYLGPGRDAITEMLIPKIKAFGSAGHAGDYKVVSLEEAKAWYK
#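 Giardia FBPA (40 nM reagent) was preincubated 10 min at RT with compound (up to 57.5 uM final), then substrate plus GAPDH/TPI/NAD/arsenate coupling system with diaphorase/resazurin was added; resorufin fluorescence (525/598 nm) was read after 20 min.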
# Shiga toxin inh: inhibitors of Shiga toxin in Vero cells | inhibition, % at 38.7 µM | hit rate 9.2% among 290,000 | Vero cells, Shiga toxin protein synthesis inhibition reporter; in the data active means inhibition mostly above about 28%, no sharp cut-off; inactive means mostly below about 43%; further: 0% is about no effect
# CHX counter: counter-screen hit for Shiga toxin inhibitors, cycloheximide; cell reporter, cycloheximide protein synthesis inhibition counterscreen; max response, %; hit rate 12% among 300,000; in the data active means max response mostly above about 13%, no sharp cut-off; inactive means mostly below about 14%; further: read at 38.3 µM for the half of the compounds with a filed dose; 0% is about no effect
# NS1 inh: blocks influenza NS1 protein function | Potency, µM (titrated, usually from 46.1 µM), for inactives: at the top dose activity, positive = more growth | hit rate 0.4% among 270,000 | AID 2326; calls by dose curve; further: potency means the concentration at half of the fitted maximal effect; actives are rising curves; nearly all actives have a fitted effect of over 50% in size
#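 A cell-based growth assay was used: compounds that relieve NS1-induced slow growth of budding yeast raise OD600. Assay medium was yeast nitrogen base with ammonium sulphate and -URA supplement, pH 6.0, with 2% galactose.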
# LmPK inh: LmPK (Leishmania mexicana) enzyme inhibition; Potency, µM (top dose mostly 57.5 µM), for inactives: at the top dose activity change, negative = inhibition, actives largely listed as inhibitors; hit rate 0.37% among 290,000; purified LmPK, Kinase-Glo ATP luminescence, 1 h; further: potency means the concentration at half of the fitted maximal effect; on the % scale 0 is the no-effect control and ±100 the full control effect
#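 Purified LmPK (0.1 nM) with 0.5 mM PEP and 0.1 mM ADP in imidazole buffer pH 7.2 with MgCl2/KCl, 1 h at room temperature. ATP formed was read by luciferase luminescence and normalized to no-enzyme and uninhibited controls.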
# * = called active by the depositor; ? = inconclusive; · = not tested or not shown; ! = repeats disagree; [ ] = dose if it differs, or a comment. Unless noted, the call rests on the fitted dose curve; in most records, active means well fitted curve in the direction sought with a large enough effect; inconclusive means small, poorly fitted or top-dose-only effect, or another doubt; inactive means no such curve, though single readings can be large; an effect the other way counts as inactive or inconclusive.
SMILES,FBPA Giardia inh,Shiga toxin inh,CHX counter,NS1 inh,LmPK inh
O=C(Nc1nnc(C2CCCO2)s1)c1ccc(Br)cc1 (stereo unspecified),3%,26,20*,-6%,-1%
Cc1cc(C)nc(CCNC(=O)c2cc(COc3c(C)cccc3C)on2)n1,·,-18,16*,-16%,-6%
COc1ccc(CCNC(=O)COc2ccc([N+](=O)[O-])cc2)cc1,3%,10,-2,-5%,-4%
Cc1ccc(/C=N/N2CCCCC2)o1,1%,56*,39*,·,5%
Cn1c(/C=C(\C#N)C(N)=S)ccc1-c1ccc(Br)cc1,1%,27,15*,5%,0%
CSc1ccccc1OCc1cc(C(=O)NCCC2CCCCO2)no1 (stereo unspecified),·,45*,33*,5%,-5%
O=C(c1cccs1)N1CCN(CCCc2ccccc2)CC1,-25%,-1,7,0%,-4%
COc1cc(/C=C2\N=C(c3ccccc3)NNC2=O)cc(OC)c1OC,-1%,-6,-5,-3%,-8%
COc1cccc(CNC(=O)CSc2nnc3c(n2)[nH]c2ccccc23)c1,-20%,-8,-2,-3%,3%
N#CCOc1ccc2oc(-c3ccco3)cc(=O)c2c1,-1%,19,11,·,-4%
CC1(C)CC(=O)c2cc(NC(=O)c3ccccc3)c(=O)oc2C1,-1%,55*,27*,-8%,-9%
c1ccc(CN2CCC3(CC2)SSC2(CCN(Cc4ccccc4)CC2)SS3)cc1,·,·,·,-3%,·
O=C(CN(CCc1ccccc1)C(=O)c1csnn1)NCc1ccc(F)cc1,12%,-6,1,3%,-3%
CCOc1cc(/C=N/NC(=O)c2nnn(-c3nonc3N)c2C)ccc1OCc1cccc(F)c1,·,-3,3,6%,1%
c1ccc(CN2CCN(C(c3ccccc3)c3ccccc3)CC2)cc1,-24%,-12,-2,-8%,0%
CN(C)S(=O)(=O)c1ccc(NC(=O)c2ccc(Br)o2)cc1,-6%,-4,28,-87%,3%
COc1cc(OC)c2ccc(=O)oc2c1C(CCN1CCCC(C)C1)c1ccc2c(c1)OCO2 (stereo unspecified),4%,124*!,44*!,1%,4%
O=C(COC(=O)CNC(=O)C1CCCCC1)Nc1ccc2ccccc2c1,1%,17,16,-58%,-1%
CCOc1ccc(NCc2cccn2-c2nnc(N3CCC(C(=O)NCCCN4CC(C)CC(C)C4)CC3)s2)cc1 (stereo unspecified),-7%,32,2,-2%,1%
c1cncc(-c2noc(-c3ccco3)n2)c1,3%,87*,56*,-13%,-23%
CC(=O)C1=C(C)NC(SCC(=O)c2ccc(F)cc2)=C(C#N)C1CC(C)C (stereo unspecified),-18%,88*,63*,?,23%
CC(NC(=O)c1cccc(OC2CCN(C3CCN(C)CC3)CC2)c1)c1ccccc1 (stereo unspecified),·,-6,2,9%,6%
CCN(CC)c1ccc(NC(=O)c2ccc(Br)o2)c(C)c1,-22%,28*,16,-2%,1%
O=C(c1cccc(Br)c1)N1CCCc2ccccc21,-10%,1,-2,3%,-7%
Cc1ccc(C(c2sc3ncnn3c2O)N2CCC(C)CC2)cc1 (stereo unspecified),-1%,1,2,?,7%
SMILES,FBPA Giardia inh,Shiga toxin inh,CHX counter,NS1 inh,LmPK inh
O=C(Nc1ccccc1)c1cc2ccccc2c(=O)s1,3%,36*,41*,-16%,0%
CC(=O)Nc1nc2c(C)cc(NC(=O)C3CCCCC3)cc2s1,·,74*,32*,-2%,-5%
CCSC1=N/C(=C\c2ccc(OC)cc2)C(=O)N1,-28%,46*,28*,5%,8%
CCOC(=O)N/N=C1/C[C@@H](O)[C@@H](O)[C@@H]2[C@H]3C(=O)N(c4ccc(F)cc4F)C(=O)[C@@H]3CC[C@H]12,-1%[12.9 µM],·,·,·,·
CCOC(=O)c1c(NC(=O)Cn2ccsc2=N)sc(C)c1C,0%,-11,-6,·,-1%
Cn1ncc([N+](=O)[O-])c1C(=O)NC1CCCCC1,0%,-7,-3,0%,0%
O=C(CN1CCOCC1)Nc1nc2ccc(F)cc2s1,-10%,22,13,-4%,-9%
O=C(CSc1nnc(NC(=O)C2CC2)s1)Nc1cccc(F)c1,·,16,21*,-1%,-2%
COc1ccc(Nc2cc(C)c3cc([N+](=O)[O-])ccc3n2)cc1,-4%,21,11*,2%,3%
CCOC(=O)c1cc(NC(=O)c2ccc(C)cc2)c(=O)oc1C(F)(F)F,0%,26,18,·,-6%
Cc1ccc(NC(=O)c2ccc([N+](=O)[O-])cc2)cc1S(=O)(=O)N(C)C,-6%,68*,40*,·,1%
O=C(CNC(=O)c1ccc(Cl)cc1Cl)OCC(=O)c1ccc2c(c1)OCCO2,4%,73*,31*,-47%,5%
Cc1ccc(OCC(=O)Nc2nnc(C3CCCO3)s2)c(Br)c1 (stereo unspecified),6%,70*,15,·,-1%
Cc1noc(C)c1CCC(=O)NC1CCCN(Cc2ccc(CC(C)C)cc2)C1 (stereo unspecified),9%,-4,9,6%,-1%
NC(=O)C1=C[C@H](c2ccc(C(F)(F)F)cc2)C[C@H](OCCCCO)O1,?,12,13,-2%,6%
COc1ccc(Cl)cc1/C=C(\C#N)C(N)=O,-26%,9,-2,4%,2%
O=C(Nn1cnc2ccccc2c1=O)c1c(F)cccc1F,0%,3,-2,-4%,-4%
c1ccc(-n2ncc3c(NCc4ccco4)ncnc32)cc1,-23%,85*,53*,-5%,-3%
COc1cccc(C(=O)Nc2nnc(C(C)C)s2)c1,?,47*,27*,-2%,-14%
COC1=C(N)C(=O)c2nc(-c3nc(C(=O)O)c(C)c(-c4ccc(OC)c(OC)c4O)c3N)ccc2C1=O,?,-13,-4,-21%,-4%
CC(C)c1nnc(NC(=O)c2cccc(-n3cnnn3)c2)s1,?,-5,-3,14%,6%
COc1ccccc1Nc1ccncc1[N+](=O)[O-],-7%,-4,-4,-3%,7%
CCN(CC)S(=O)(=O)c1ccc(NCc2ccccn2)nc1,29%,-4,-1,2%,3%
Cc1ccc(S(=O)(=O)N(C)C)cc1NC(=O)COC(=O)/C=C/c1ccc2c(c1)OCO2,1%,40,17*,·,8%
Cc1cc(C(=O)Nc2ccc(CC(=O)O)cc2)c(C)o1,-2%,-6,-6,3%,-1%
O=[N+]([O-])c1nn(-c2ccc3c(c2)OCCO3)n(O)c1=NCc1ccc(F)cc1Cl,2%,131*,50*,·,0%
